The supplement of paper PMC11219838
A number with no mark means an inactive call.

test system: Ditylenchus dipsaci; assay: proportion of mobile D. dipsaci (mixed stage) relative to DMSO control (fraction of DMSO control); higher = more viable, less nematicidal, active = 0.86 or less; extreme values may be limits of the assay; settings: 60 µM; 5 days; temperature: 20 °C
Summary of the method: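 D. dipsaci were grown on pea plants in Gamborg B-5 agar and extracted through a filter funnel into water, and about 20 worms were added per 96-well well in distilled water. Compound was pinned to 60 µM final (0.6% v/v DMSO), and sealed plates were shaken at 200 rpm for 5 days at 20 °C. After 2 µL 1 M NaOH was added, mobile worms were scored microscopically. Mobility was expressed relative to DMSO controls and averaged over two biological replicates.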

SMILES | proportion of mobile D. dipsaci
CCc1nnc(NC(=O)CSc2nnc(-c3cccc(C)c3)o2)s1 | 1
Cc1cccc(OC(C)c2nc(-c3cccnc3)no2)c1 (stereo unspecified) | 1
Clc1ccc(-c2noc(-c3cccnc3)n2)cc1 | 1
c1csc(-c2nnc(-c3cccs3)o2)c1 | 0.769 (active)
Cc1ccc(OCc2nc(-c3ccncc3)no2)c(Br)c1 | 1
Cc1cccc(-c2nnc(SCC(=O)Nc3ccccc3F)o2)c1 | 1
N#Cc1ccc(OCc2nc(-c3cccs3)no2)cc1 | 1
O=C(CSc1nnc(-c2cccc(Cl)c2)o1)Nc1ccccc1 | 1
COc1cccc(-c2nnc(SCC(=O)Nc3ccccc3)o2)c1 | 1
Cc1cc(OCc2nc(-c3cccnc3)no2)c(C)cc1Br | 1
CN(C)C(=O)c1ccccc1-c1nc(-c2ccc(Cl)cc2)no1 | 1
COc1cccc(-c2noc(COc3ccc(Br)cc3)n2)c1 | 1
COc1ccc(Cl)cc1-c1noc(COc2ccc(Cl)cc2)n1 | 1
Cc1ccc(-c2nnc(SCc3ccccc3C)o2)cc1 | 1
COC(=O)c1ccc(CSc2nnc(-c3ccncc3)o2)cc1 | 1
Cc1cccc(-c2noc(-c3cccc(Br)c3)n2)c1 | 1
COc1cccc(-c2noc(-c3cccc(F)c3)n2)c1 | 1
COc1cccc(-c2nc(-c3ccc(Cl)cc3)no2)c1 | 1
O=C(CSc1nnc(-c2ccc(Cl)cc2)o1)NC1CC2CCC1C2 (stereo unspecified) | 1
COc1ccc(-c2noc(COc3ccc(C(C)(C)C)cc3Br)n2)cc1 | 1
CCCc1ccc(-c2ccc(-c3nc(-c4ccccn4)no3)cc2)cc1 | 1
